# Data from PubChem BioAssay AID493185 (National Center for Advancing Translational Sciences (NCATS), 2011).
# Active and inactive are the calls of the source. A call without a number means that no potency is given here. Calls follow the shape of the dose curve; as a rule, active = well fitted activation curve with a large enough effect; inconclusive = small, poorly fitted or top-dose-only effect; inactive = no such curve, though single readings can be large or run the other way.
# Assay: Counterscreen for Identifying a Potential Treatment of Ataxia-Telangiectasia: Hit Validation
# Settings: cell-free AlphaLISA/AlphaScreen artifact counterscreen, PBS only, no cells; series mostly up to 76.9 µM
# From the text: NIH Chemical Genomics Center [NCGC]
# NIH Molecular Libraries Probe Centers Network [MLPCN]
# Assay Submitter (PI): Wei Zheng and Yosef Shiloh
# Ataxia-telangiectasia (A-T) is a devastating and progressive disease for which, there is no cure. Although A-T is a multisystem disease, it is stereotyped characterized by its neurological symptoms such as truncal ataxia, due to cerebellar cortical degeneration of the Purkinje and granule cells. Other symptoms of A-T are telangiectasias (dilated blood vessels), primary immunodeficiency, marked sensitivity to ionizing radiation (IR), chromosomal instability and predisposition to cancer.
# The underlying genetic cause of A-T is null mutations in the ATM (A-T mutated) gene. ATM is a nuclear serine/threonine kinase that functions as a master regulator of the cellular responses to double strand breaks (DSBs) in the DNA. Upon activation by DSBs, ATM phosphorylates a plethora of downstream targets, including KAP-1 on […]. KAP-1 phosphorylation occurs shortly in response to DSBs and mediates global chromatin relaxation, which facilitates DSB repair. To screen for small molecules that will compensate for the loss of ATM in cells derived from A-T patients, we monitored KAP-1 phosphorylation as a readout for ATM-like activity using an AlphaLISA assay.
# 3. Library compounds, 23 nl, 76.7 - 0.61uM dilution series final concentration
# 4. Incubation, 60 min, 37C, 5% CO2, 95% humidity
# 6. Incubation, 30 min, 37C, 5% CO2, 95% humidity
# 7. Reagent, 1 ul, Premixed detection reagents and lysis buffer
# 8. Reagent, 1 ul, 0.6% Antifoam A
# 9. Incubation, 6 hr, 25C, 95% humidity
# 10. Readout, EnVision, EnVision plate reader. AlphaScreen 1536-well protocol
# PBS was dispensed into medium-binding white solid-bottom tissue culture treated Kalypsys plates with a Multidrop dispenser. Detection reagent and lysis buffer was 3.75nM Rab-a-pKAP1 antibody bound to 75 ng/ul AlphaScreen SA donor bead, 3.75 nM Biot-M-a-KAP1 antibody bound to AlphaLISA protein A acceptor bead, 0.5x protease inhibitor cocktail and 0.25x PerkinElmer lysis buffer. EnVision protocol for 1536-well AlphaScreen read (30ms excitation, 100ms read), about 10 min/plate. This assay is similar to the primary screen but is without cells. It aims to identify artifacts of the assay platform and unspecific hits.
# Potency is read from the fitted curve at half-maximal effect.
row,Structure (SMILES),Potency
1,O=C(c1cccnc1)C1CCCN(Cc2nc(-c3cnccn3)no2)C1 (stereo not given),inactive
2,CCCCn1c(O)c(C(=O)/C=C/c2c[nH]c3ccccc23)c(=O)[nH]c1=O,inactive
3,CCc1ccc(N2C(=O)NC(=O)/C(=C\C=C\c3ccco3)C2=O)cc1,inactive
4,CN1CCN(c2ccc([N+](=O)[O-])c3no[n+]([O-])c23)CC1,inactive
5,Cc1nc2ccccc2c(=O)n1-c1ccc(F)cc1F,inactive
6,CCN(CC)S(=O)(=O)c1cccc(N=Nc2c(O)n(CC)c(=S)n(CC)c2=O)c1,inactive
7,CC1(C)C[C@H]2C=C(C=O)[C@]3(C=O)C[C@]3(C)[C@H]2C1,inactive
8,COC(=O)C1=C(c2ccc(OCc3ccccc3)cc2)C[C@@H]2CC[C@H]1N2C(=O)NCc1cccc(C(F)(F)F)c1,inactive
9,Cc1ccc(-n2c(O)c(C=NCC3CCCO3)c(=O)[nH]c2=O)c(C)c1 (stereo not given),inactive
10,CCN1C(=O)N(CC)C(=O)C2(Cc3ccccc3N3CCN(c4ccccc4)CC32)C1=O (stereo not given),inactive
11,Cc1cc(O)c2c(c1)C(=O)C13C(=C2O)C(=O)[C@H]2[C@@H](O)[C@@H]1[C@H]1[C@H](O)[C@@H]3C(=O)C3=C(O)c4c(O)cc(C)cc4C(=O)C312 (stereo not given in full),7.33 µM (active)
12,CCN(CC)S(=O)(=O)c1ccc(C(=O)NC2CN3CCC2CC3)cc1 (stereo not given),inactive
13,CN1CCCC(C(O)(c2ccccc2)c2ccccc2)C1 (stereo not given),inactive
14,CCCCC(=O)N/N=C/c1c(O)n(CCC2=CCCCC2)c(=O)[nH]c1=O,inactive
15,O=C1Nc2ccccc2C1Cc1nc2ccccc2c(=O)n1-c1ccccc1 (stereo not given),inactive
16,C/C=C/c1ccc2c(c1)OCO2,inactive
17,CC(=O)OC1CC[C@]2(C#N)[C@H]3CC[C@]4(C)[C@H](C5C=CC(=O)O5)CCC4(O)C3CCC2(O)C1 (stereo not given in full),inactive
18,Cc1cccc(N2C(=O)NC(=O)/C(=C\C=C\c3ccco3)C2=O)c1,inactive
19,Cc1ccc(C)c(NP(=O)(Oc2ccccc2)Oc2ccccc2)c1,inactive
20,CC(C)c1ccc(-n2c(O)c(C=NC(CCS(C)=O)C(=O)O)c(=O)[nH]c2=S)cc1 (stereo not given),inactive
